Active and inactive are the calls of the source. The calls were made as follows: active = hit-call score of the fitted dose curve at least 0.9, where 1 is the maximum; inactive = score below 0.9.

The text below walks through data of PubChem BioAssay (EPA / NIEHS).

The nature of the test: BSK_3C_SRB: Viability Assessment in the BioMAP Diversity Plus: 3C Assay (AID 2283023).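 Also: fitted both ways against DMSO so a hit may be signal rise or drop.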 As to conditions: primary human endothelial cells (HUVEC). The method, then: BSK_3C is a cell-based, multiplexed-readout assay that uses umbilical vein endothelium, a human vascular primary cell, with measurements taken at 24 hours after chemical dosing in a 96-well plate.BSK_3C_SRB is an assay component measured in the BSK_3C assay. It measures 0.1% sulforhodamine related to cell death using Sulforhodamine staining technology.Data from the assay component BSK_3C_SRB was analyzed into 1 assay endpoint. This assay endpoint, BSK_3C_SRB, was analyzed with bidirectional fitting relative to DMSO as the negative control and baseline of activity. Using a type of viability reporter, gain or loss-of-signal activity can be used to understand changes in the signaling. Furthermore, this assay endpoint can be referred to as a primary readout, because this assay has produced multiple assay endpoints where this one serves a signaling function. To generalize the intended target to other relatable targets, this assay endpoint is annotated to the cell morphology intended target family, where the subfamily is cell conformation.
The levels of cell surface (or secreted, indicated by the prefix "s") biomarker endpoints were measured by ELISA. Overt cytotoxicity to cells in confluent adherent cultures (all systems other than the BT system) was assessed by measuring total protein levels using sulforhodamine B (SRB) staining in parallel cultures at the time of biomarker measurements, indicated as SRB endpoints. For proliferation assays for adherent cell types, individual cell types are cultured at sub-confluence and relative cell numbers quantified by SRB staining at time points optimized for each system (48 h: 3C and CASM3C systems; 72 h: BT and HDF3CGF systems; 96 h: SAg system). SRB was performed by staining cells with 0.1% SRB after fixation with 10% TCA and reading wells at 560 nm.Viability and proliferation of PBMC (T cells) was quantified by Alamar Blue reduction for the SAg and BT systems. For PBMC viability (referred to as PBMC Cytotoxicity within the assay endpoint names), cells were plated (75,000/well in a 96-well plate) and then chemical samples added for 1 h before addition of activators, SEB and TSST-1 (20 ng/mL final concentration each). Cells were incubated for 90 h. Then, Alamar Blue (20 uL/well) (Invitrogen, Cat DAL1100) was added for 6 h, and the plates were read with a fluorescence microplate reader at 546/580 nm (excitation/emission). For PBMC proliferation, cells were plated and activated as above but incubated for only 16 h prior to addition of Alamar Blue. Plates were read after 6 h.
Take `CC(=O)OC/C=C(\C)CCC=C(C)C`: the outcome was inactive.
For the compound `CCOc1ccc2c(c1)C(C)=CC(C)(C)N2`, the result was inactive.
In the case of `CCCCCC(=O)O`, the outcome was inactive.
With `COc1cc(C=O)ccc1O`, the result was inactive.
On to `Cc1nc(C)nc(N2C[C@@H](C)N(c3ccnc([C@@H](C)O)n3)[C@@H](C)C2)n1`, for which the outcome was inactive.
The same measure, in the same setting: the entry for `Clc1cc(Cl)c(Cl)cc1Cl` is “inactive”; for `CCCc1cc(=O)[nH]c(=S)[nH]1` it is “inactive”; for `COCCOC[C@H](CC1(C(=O)NC2CCC(C(=O)O)CC2)CCCC1)C(=O)Oc1ccc2c(c1)CCC2` (stereo not given in full) it is “inactive”.
On the same count and under the same terms, the entry for `O=C(O)CCCCC(=O)O` is “inactive”; for `Cc1ccccc1Cl` it is “inactive”; for `CCCCCCCCCCO` it is “inactive”.
Still for that read-out and setting: the same measure for `Nc1nc(N)c2nc(CNc3ccc(C(=O)N[C@@H](CCC(=O)O)C(=O)O)cc3)cnc2n1`: “inactive”; for `Cc1cccc(C)c1O`: “inactive”.
In the case of `CCOC(=O)CCC(=O)OCC`, the result was inactive.
As to `CCCCCCC(=O)OCC`, the result was inactive.
The same measure, in the same setting: the same measure for `O=C(OCCCCCOC(=O)c1ccccc1)c1ccccc1`: “inactive”; for `O=[N+]([O-])C(CO)(CO)CO`: “inactive”.
For `CNCc1cc(F)ccc1Oc1ccc(Cl)c(Cl)c1`, the AC50 (usually the midpoint of the concentration-response curve, whichever way the signal moves) was 27.6 µM (active).
For `CCCCCCCCCCCCCCCC`, the result was inactive.
Still for that read-out and setting: the same measure for `CC1=C(/C=C/C(C)=C/C=C/C(C)=C/CO)C(C)(C)CCC1`: “inactive”; for `CC1(C)CC(N=C=O)CC(C)(CN=C=O)C1` (stereo not given): “inactive”; for `OC[C@@H](O)[C@@H](O)[C@H](O)[C@H](O)CO`: “inactive”.
For `COc1ccc(S(=O)(=O)N2C(=O)[C@@](c3ccccc3OC)(N3C[C@H](O)C[C@H]3C(=O)N(C)C)c3cc(Cl)ccc32)c(OC)c1`, the AC50 was 27 µM (active).
With `CN1CCCC1=O`, the result was inactive.
Still for that read-out and setting: the same measure for `Cc1ccc(C)c(O)c1C`: “inactive”.
As to `CNC(=O)[C@H]1O[C@@H](n2cnc3c(NCc4cc(Cl)ccc4OCc4cc(C)no4)ncnc32)[C@H](O)[C@@H]1N`, the outcome was inactive.
Same read-out and setting: the entry for `CC(C)c1ccc(C(=O)N=C(N)N)cc1S(C)(=O)=O` is “inactive”; for `COc1ccc2c(c1)c(CC(=O)O)c(C)n2C(=O)c1ccc(Cl)cc1` it is “inactive”; for `COc1cc(S(=O)(=O)O)c(C)cc1N=Nc1c(O)ccc2cc(S(=O)(=O)O)ccc12` it is “inactive”.
As for `Cc1cc(=O)[nH]c(=S)[nH]1`, the outcome was inactive.
As to `Cc1ccc(Cl)cc1`, the outcome was inactive.
In the case of `O=c1c(O)c(-c2ccc(O)c(O)c2)oc2cc(O)cc(O)c12`, the AC50 was 15.3 µM (active).
Regarding `Nc1ccccc1N`, the result was inactive.
Still for that read-out and setting: the same measure for `Cc1cccc([N+](=O)[O-])c1C`: “inactive”; for `Oc1ccc2ccccc2c1N=Nc1ccccc1`: “inactive”; for `CC(=O)Oc1ccccc1C(=O)O`: “inactive”.
For the compound `CCCCN(CCCC)CCCC`, the result was inactive.
On the same count and under the same terms, the entry for `Cc1ccc(C(C)C)c(O)c1` is “inactive”; for `C[C@]12C=CC(=O)C=C1CC[C@@H]1[C@@H]2C(=O)C[C@@]2(C)[C@H]1CC[C@]2(O)C(=O)CO` it is “inactive”; for `CCCCCCCCCCCC(=O)OC` it is “inactive”.
